This passage reports Potency results from PubChem BioAssay (NCATS).

The structures appear in SMILES notation. Records with an inconclusive call do not appear. A call without a number means that no potency is given here. Active and inactive are the calls of the source. Calls come from the whole dose curve; as a rule, active = well fitted cell-killing curve with a large enough effect; inconclusive = small, poorly fitted or top-dose-only effect, or effect the other way; inactive = flat fitted curve, though single readings scatter.
Potency is the fitted concentration of half-maximal effect.

This assay concerns CAOV3. The assay can be described thus: Primary qHTS to identify gynecologic anti-cancer compounds using libraries of approved drugs and bioactive compounds (AID 1345084). Note: nearly all actives have a fitted effect of over 55% in size. The settings on record: Gynecologic cancer cell panel viability, ATPlite luminescence, 48 h; series mostly up to 57.5 µM. From the text: National Center for Advancing Translational Sciences [NCATS] Assay Overview: Chemotherapeutic drug responses vary from cancer to cancer and from patient to patient. These variations could be caused by a number of factors including patient genomic background, tumor mutations, tumor heterogeneity, and aspects of drug treatment. Chemotherapeutic drug resistance is also a common issue and can lead to ineffective treatment and patient death. Here we have profiled the cell killing effects of thousands of compounds to characterize the responses in three gynecological cancers, identify cancer-selective compounds, and understand the diversity of responses to these compounds from pan-cancer suppressors to single cell line selective compounds. In this assay, we screened a 7,914 compound drug library that included approved drug and bioactive compounds in six ovarian, three cervical, and […] placental cancer cell lines using the ATPlite assay for cell viability. […] The cervical cancer cell lines included HeLa, Ca Ski, and C-33 A. The placental cancer cell lines included JEG-3. HEK 293T cells were used as the control cell line to determine the selectivity index. ATPlite is a luminescence based assay reliant on the conversion of a luciferase substrate to light in the presence of ATP. As a cytotoxic compound will suppress growth and decrease the number of cells, the concentration of ATP will decrease, and less light signal will be detected in the well.
Assay Protocol Summary: 1,000 cells in 4 uL of media were dispensed into white, solid bottom 1536-well plates using a Multidrop Combi (Thermo Scientific). The Assay plates were incubated for 16 hours at 37 C with 5% CO2 in assay plates, followed by the addition of 23 nL of DMSO or drug dissolved in DMSO. Each compound was assayed in five concentrations (0.092, 0.46, 2.3, 11.5, and 57.5 uM), using the automated Wako 1536 Pin Tool workstation and incubated at 37 C with 5% CO2 48 hours. 4 uL of ATPlite, the ATP monitoring reagent, was then added to the each well of the assay plates using the Multidrop Combi reagent dispenser followed by incubation for 15 minutes at room temperature. The resulting luminescence was measured using the ViewLux plate reader.
A general note: qHTS replaces the single test concentration by a dilution series.
With `Cn1c(=O)c2[nH]cnc2n(C)c1=O`, the Potency result is “inactive”.

For `CC(C(=O)O)c1cccc(C(=O)c2ccccc2)c1` (stereo not given), the Potency entry was “inactive”.

Regarding `COc1ccc2c(c1)c(CC(=O)O)c(C)n2C(=O)c1ccc(Cl)cc1`, the Potency entry was “inactive”.

In the case of `Cc1ccc(-c2cc(C(F)(F)F)nn2-c2ccc(S(N)(=O)=O)cc2)cc1`, the Potency entry is “inactive”.

Regarding `CCOC(=O)Nc1ccc(NCc2ccc(F)cc2)nc1N`, the Potency entry was “inactive”.

In the case of `CC[N+](CC)(CC)CCOc1cccc(OCC[N+](CC)(CC)CC)c1OCC[N+](CC)(CC)CC`, the Potency result was “inactive”.

For the compound `NS(=O)(=O)c1cc2c(cc1Cl)NCNS2(=O)=O`, the Potency entry is “inactive”.

As for `NC(=O)NO`, the Potency result is “inactive”.

On to `COC(=O)Nc1nc2ccc(C(=O)c3cccs3)cc2[nH]1`, for which the Potency entry was “inactive”.

Consider `Nc1c2c(nc3ccccc13)CCCC2`, for which the Potency result was “inactive”.

`N[C@@H](Cc1c[nH]c2ccc(O)cc12)C(=O)O`: the Potency result was “inactive”.

`O=c1c(O)c(-c2ccc(O)c(O)c2)oc2cc(O)cc(O)c12`: the Potency result was “inactive”.

Take `CC(C)C(=O)Nc1ccc([N+](=O)[O-])c(C(F)(F)F)c1`: the Potency entry is “inactive”.

On to `O=C1N(c2ccccc2)c2ccccc2C1(Cc1ccncc1)Cc1ccncc1`, for which the Potency entry is “inactive”.

Turning to `CCOC(=O)C(C)(C)Oc1ccc(Cl)cc1`, the Potency result is “inactive”.

On to `CC1(C)O[C@H]2CC(=O)OC[C@]23[C@H]2CC[C@@]4(C)[C@H](c5ccoc5)OC(=O)[C@H]5O[C@]54[C@]2(C)C(=O)C[C@@H]13`, for which the Potency entry was “inactive”.

Turning to `COc1nc(C)nc(Cl)c1NC1=NCCN1`, the Potency result was “inactive”.

Regarding `NC(=O)OCC(COC(N)=O)c1ccccc1`, the Potency entry was “inactive”.

For `O=c1c(-c2ccc(O)cc2)coc2cc(O)cc(O)c12`, the Potency entry was “inactive”.

On to `CC1(CN2CCC(n3c(=O)[nH]c4ccccc43)CC2)OCc2ccccc2-n2cccc21` (stereo not given), for which the Potency entry was “inactive”.

Consider `NC12CC3CC(CC(C3)C1)C2`, for which the Potency entry is “inactive”.

Take `Clc1ccc2c(c1)C(N1CCNCC1)=Nc1ccccc1O2`: the Potency entry is “inactive”.

With `COc1ccc(C2CNC(=O)C2)cc1OC1CCCC1` (stereo not given), the Potency result was “inactive”.

`CC#C[C@]1(O)CC[C@H]2[C@@H]3CCC4=CC(=O)CCC4=C3[C@@H](c3ccc(N(C)C)cc3)C[C@@]21C`: the Potency entry was “inactive”.

On to `CN(C)CCC=C1c2ccccc2C=Cc2ccccc21`, for which the Potency result was “inactive”.

Regarding `CN1CCC(=C2c3ccccc3C=Cc3ccccc32)CC1`, the Potency entry is “inactive”.

As for `CCc1cccc2c3c([nH]c12)C(CC)(CC(=O)O)OCC3` (stereo not given), the Potency entry is “inactive”.

Regarding `CCCCc1oc2ccccc2c1C(=O)c1cc(I)c(OCCN(CC)CC)c(I)c1`, the Potency entry is “inactive”.

Turning to `CS(=O)(=O)Nc1ccc([N+](=O)[O-])cc1Oc1ccccc1`, the Potency result was “inactive”.

For `CC(C)NCC(O)COc1ccc(CCOCC2CC2)cc1` (stereo not given), the Potency entry was “inactive”.

For `COc1ccccc1N1CCN(CC(O)COc2cccc3ccccc23)CC1` (stereo not given), the Potency was 12.6 µM (active).

As for `CC(C)NCC(O)c1ccc(O)c(O)c1` (stereo not given), the Potency entry was “inactive”.

`COc1cc2nc(N3CCN(C(=O)C4COc5ccccc5O4)CC3)nc(N)c2cc1OC` (stereo not given): the Potency entry is “inactive”.

For `CC(C)(C)C(=O)Oc1ccc(S(=O)(=O)Nc2ccccc2C(=O)NCC(=O)O)cc1`, the Potency entry is “inactive”.

Take `Nc1nc2c(ncn2COC(CO)CO)c(=O)[nH]1`: the Potency result was “inactive”.

For the compound `NCCS(=O)(=O)O`, the Potency result is “inactive”.

Take `COc1ccccc1OCC(O)CN1CCN(CC(=O)Nc2c(C)cccc2C)CC1` (stereo not given): the Potency result was “inactive”.

As for `CCCNCC(O)COc1ccccc1C(=O)CCc1ccccc1` (stereo not given), the Potency result was “inactive”.

On to `CN1CCN(CCCN2c3ccccc3Sc3ccc(Cl)cc32)CC1`, for which the Potency entry was “inactive”.

As to `Cc1ccc(C(=O)Nc2ccc(S(=O)(=O)O)c3cc(S(=O)(=O)O)cc(S(=O)(=O)O)c23)cc1NC(=O)c1cccc(NC(=O)Nc2cccc(C(=O)Nc3cc(C(=O)Nc4ccc(S(=O)(=O)O)c5cc(S(=O)(=O)O)cc(S(=O)(=O)O)c45)ccc3C)c2)c1`, the Potency entry is “inactive”.
